Assay outcomes: PubChem, National Center for Advancing Translational Sciences (NCATS)
This is a sample that favours compounds with a hit; in the whole collection about 0.45% have one here.
Menin MLL FP TR: displaces Texas Red mutant MLL peptide from human menin; O00255; Menin + Texas Red MLL mutant peptide, fluorescence polarization; Potency, µM (doses to about 61.6 µM), usual class: inhibitors; hit rate 0.23% among 270,000; AID 1768; active = well fitted inhibition curve with a large enough effect in the polarisation, with a control signal flat, not every such curve was filed as active; inconclusive = small, poorly fitted or top-dose-only effect, or effect the other way, or a change in a side signal; inactive = no such curve, though single readings can be large or run the other way; the % refers to the polarisation
Target sequence (O00255 whole entry, looked up): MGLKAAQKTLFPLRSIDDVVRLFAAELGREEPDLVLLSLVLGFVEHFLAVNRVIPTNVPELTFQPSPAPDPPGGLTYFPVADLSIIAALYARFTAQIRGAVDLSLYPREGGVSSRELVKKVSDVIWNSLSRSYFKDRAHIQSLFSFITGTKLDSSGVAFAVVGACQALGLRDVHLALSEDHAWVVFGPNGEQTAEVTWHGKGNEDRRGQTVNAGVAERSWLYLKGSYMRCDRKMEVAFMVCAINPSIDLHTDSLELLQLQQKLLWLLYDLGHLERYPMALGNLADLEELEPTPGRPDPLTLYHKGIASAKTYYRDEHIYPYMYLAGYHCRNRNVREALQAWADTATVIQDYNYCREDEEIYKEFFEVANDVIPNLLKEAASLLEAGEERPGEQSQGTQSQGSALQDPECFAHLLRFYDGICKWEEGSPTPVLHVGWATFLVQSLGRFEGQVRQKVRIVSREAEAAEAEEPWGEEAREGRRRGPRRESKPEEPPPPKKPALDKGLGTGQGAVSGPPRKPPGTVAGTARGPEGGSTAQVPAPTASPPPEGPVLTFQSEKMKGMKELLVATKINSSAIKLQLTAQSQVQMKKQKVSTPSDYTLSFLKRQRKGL
Menin MLL FP FL: displaces fluorescein MLL peptide from human menin. Fluorescence polarization, fluorescein-MLL peptide displacement from menin. FP activity change, % at 61.4 µM. 290,000 tested, under 10 active; active = well fitted curve in the direction sought with a large enough effect in the polarisation, not every such curve was filed as active; inconclusive = small, poorly fitted or top-dose-only effect, or effect the other way, or a change in a side signal; inactive = no such curve, though single readings can be large or run the other way; the % refers to the polarisation
Akt phos inh: blocks phosphorylation of Akt | Neuro2A IGF-stimulated pAkt S473 HTRF, 20 min; hits give low values | activity change, % for hits at 50 µM | hit rate 0.32% among 360,000 | AID 651550; in the data active = activity change below about -80%; inconclusive = mostly about -51% to -80%
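Neuro2A cells in DMEM with 0.5% FBS, overnight at 37 deg C, given compound at single 50 µM final, then IGF (6 nM final) for 20 min at 37 deg C. Lysed; phospho-Akt Ser473 by HTRF after 24 h, 665/615 ratio.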
ASM inhibitor: blocks human secretory acid sphingomyelinase; P17405; placental ASM, HMU-PC fluorogenic substrate, 60 min; Potency, µM (series often up to 57.5 µM), actives largely listed as inhibitors; hit rate 0.006% among 340,000; AID 504937; active = well fitted inhibition curve with a large enough effect; inconclusive = small, poorly fitted or top-dose-only effect; inactive = no such curve, though single readings can be large or run the other way
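HMU-PC0 cleavage (9 uM final) by human placental ASM, 60 min at 37 °C following 10 min compound exposure at RT; stopped at pH 10, fluorescence Ex 386/Em 447 nm.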
CXXC DNA block: blocks binding of human MLL CXXC domain to DNA. AID 2662. Potency, µM (series often up to 115 µM), most hits filed as inhibitors. MLL-CXXC / FITC-HOXA9 DNA fluorescence polarization. Q03164. hit rate 0.037% among 290,000; active = well fitted inhibition curve with a large enough effect in the polarisation, with a control signal flat, not every such curve was filed as active; inconclusive = small, poorly fitted or top-dose-only effect, or effect the other way, or a change in a side signal; inactive = no such curve, though single readings can be large or run the other way; the % refers to the polarisation
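Steps: dispense CXXC domain solution (7 uM) → pin compounds or unlabeled HOX-A9 DNA control → 5 min ambient → add FLSN-HOX-A9 solution (50 nM) → spin → 30 min ambient → fluorescence polarization. Tris pH 7.5/NaCl/DTT/BSA buffer.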
MBNL1 CUG block: MBNL1-poly(CUG) RNA binding inhibition; Potency, µM (top dose mostly 57.5 µM), usual class: inhibitors; hit rate 0.036% among 280,000; AID 2675; Q9NR56; TR-FRET MBNL1-His/biotin-(CUG)12 binding, 665/545 ratio; active = well fitted inhibition curve with a large enough effect in the signal ratio, with a control signal flat, not every such curve was filed as active; inconclusive = small, poorly fitted or top-dose-only effect, or effect the other way, or a change in a side signal; inactive = no such curve, though single readings can be large or run the other way; the % refers to the signal ratio
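Ratiometric TR-FRET (665 over 545 nm, excitation 340 nm) tracks disruption of MBNL1-His/biotin-(CUG)12 complex after 60 min at room temperature, with compounds at 92 nM to 58 uM final.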
Numbers stand for hits.

What do the screens show for `CC(C)N(Cc1nc(-c2ccccc2)no1)C(=O)c1ccc(Br)o1`?
Menin MLL FP TR: inactive; Menin MLL FP FL: inactive; Akt phos inh: inactive; ASM inhibitor: inactive; CXXC DNA block: inactive; MBNL1 CUG block: inactive

Results for Cc1ccc(C(=O)Nc2sc3c(c2C#N)CCCCC3)cc1C ?
Menin MLL FP TR: inconclusive; Menin MLL FP FL: inactive; Akt phos inh: -95%; ASM inhibitor: inactive; CXXC DNA block: inactive; MBNL1 CUG block: inactive

What do the screens show for `Cc1ccccc1NC(=O)CCC(=O)OCC(=O)c1ccc(-c2ccccc2)cc1`?
Menin MLL FP TR: 35µM; Menin MLL FP FL: inactive; Akt phos inh: inactive; ASM inhibitor: inactive; CXXC DNA block: inactive; MBNL1 CUG block: inactive

How did O=C(O)C1C2CCC(O2)C1C(=O)Nc1ccc(O)cc1 (stereo not drawn) do in these assays?
Menin MLL FP TR: 32µM; Akt phos inh: inactive; CXXC DNA block: inactive; MBNL1 CUG block: inactive

How did CC1CCN(C(=S)NC(=O)c2ccc(C(C)(C)C)cc2)CC1 do in these assays?
Menin MLL FP TR: inactive; Menin MLL FP FL: inactive; Akt phos inh: inactive; ASM inhibitor: inactive; CXXC DNA block: inactive; MBNL1 CUG block: inactive

How did Cc1ccc2nc(SCC(=O)c3c(C)[nH]c4ccccc34)[nH]c2c1 do in these assays?
Menin MLL FP TR: inconclusive; Menin MLL FP FL: inactive; Akt phos inh: inactive; ASM inhibitor: inconclusive; CXXC DNA block: inactive; MBNL1 CUG block: inconclusive

What do the screens show for `COc1ccc(CNC(=O)c2cc(-c3cccs3)on2)cc1`?
Menin MLL FP TR: inconclusive; Menin MLL FP FL: inactive; Akt phos inh: inactive; ASM inhibitor: inactive; CXXC DNA block: inactive; MBNL1 CUG block: inactive

What do the screens show for `CCOCc1nnc(NC(=O)c2ccco2)s1`?
Menin MLL FP TR: inactive; Menin MLL FP FL: inactive; Akt phos inh: -123%; ASM inhibitor: inactive; CXXC DNA block: inactive; MBNL1 CUG block: inactive

What do the screens show for `c1ccc(Cc2noc(CN3CCN(C4CCc5ccccc5C4)CC3)n2)cc1` (stereo not drawn)?
Menin MLL FP TR: inactive; Menin MLL FP FL: inactive; Akt phos inh: inactive; ASM inhibitor: inactive; CXXC DNA block: inactive; MBNL1 CUG block: inactive

What do the screens show for `O=C(COc1ccc(C(=S)N2CCOCC2)cc1)N1CCCC1`?
Menin MLL FP TR: inactive; Menin MLL FP FL: inactive; Akt phos inh: -124.4%; ASM inhibitor: inactive; CXXC DNA block: inactive; MBNL1 CUG block: inactive

What do the screens show for `COc1ccccc1CNC(=O)CCNC(=O)Cn1cnc2ccccc2c1=O`?
Menin MLL FP TR: inactive; Menin MLL FP FL: inactive; Akt phos inh: inactive; ASM inhibitor: inactive; CXXC DNA block: inactive; MBNL1 CUG block: inactive

What do the screens show for `O=C(Nc1cccc2ncccc12)c1cccc(F)c1`?
Menin MLL FP TR: inactive; Menin MLL FP FL: inactive; Akt phos inh: -107%; ASM inhibitor: inactive; CXXC DNA block: inactive; MBNL1 CUG block: inactive

How did Cc1ccc(-c2nc3ccccc3s2)cc1S(=O)(=O)N1CCOCC1 do in these assays?
Menin MLL FP TR: inactive; Menin MLL FP FL: inactive; Akt phos inh: -90%; ASM inhibitor: inactive; CXXC DNA block: inactive; MBNL1 CUG block: inactive

Results for Cc1nnc(NC(=O)c2c(-c3ccccc3)noc2C)s1 ?
Menin MLL FP TR: inactive; Menin MLL FP FL: inactive; Akt phos inh: inactive; ASM inhibitor: inactive; CXXC DNA block: inactive; MBNL1 CUG block: inactive

Results for Cc1cc(NC(=O)CSc2nc3ccccc3c(=O)n2-c2ccccc2)no1 ?
Menin MLL FP FL: inactive; Akt phos inh: inactive; ASM inhibitor: inactive; CXXC DNA block: inactive; MBNL1 CUG block: inactive

How did Cc1ccc(C(C(=O)NC2CCCC2)N(Cc2cccnc2)C(=O)c2snc(C(N)=O)c2N)o1 (stereo not drawn) do in these assays?
Menin MLL FP TR: inactive; Menin MLL FP FL: inactive; Akt phos inh: -118.6%; ASM inhibitor: inactive; CXXC DNA block: inactive; MBNL1 CUG block: inconclusive

What do the screens show for `Nc1ccc(C2CCCc3nonc32)c2nonc12` (stereo not drawn)?
Menin MLL FP TR: inconclusive; Menin MLL FP FL: inactive; Akt phos inh: -112.5%; ASM inhibitor: inactive; CXXC DNA block: inactive; MBNL1 CUG block: inconclusive

How did CSc1nc(-c2ccc(Cl)cc2)nn1S(=O)(=O)c1ccc(Cl)cc1 do in these assays?
Menin MLL FP TR: inactive; Menin MLL FP FL: inactive; Akt phos inh: inactive; ASM inhibitor: inactive; CXXC DNA block: inactive; MBNL1 CUG block: inactive
